Inconclusive results are not listed. Activity calls are given as the source filed them. Unless noted, the call rests on the fitted dose curve; in most records, active means well fitted curve in the direction sought with a large enough effect in the repeat runs; inconclusive means weak or mixed curves; inactive means no such curve, though single readings can be large; an effect the other way counts as inactive or inconclusive.
Experiments:
[1] = qHTS assay to identify small molecule agonists of the peroxisome proliferator-activated receptor delta (PPARd) signaling pathway - cell viability counter screen (AID 743211); further: nearly all actives have a fitted effect of over 55% in size
Outline: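 PPARd-bla HEK293H cells (3000/well) were pre-incubated 5 h at 37 C, then exposed to compound for 17 h at 37 C. After 2 h with LiveBLAzer substrate, CellTiter-Glo was added to the same wells; luminescence read after 30 min at room temperature.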

[2] = target: Peroxisome proliferator-activated receptor delta (Homo sapiens) (UniProt Q03181); experiment: qHTS assay to identify small molecule agonists of the peroxisome proliferator-activated receptor delta (PPARd) signaling pathway (AID 743212; calls by dose curve)
Outline: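 GeneBLAzer UAS-bla HEK293H cells carrying a PPARδ construct were exposed to compounds at 37 °C. Beta-lactamase activity was read by FRET fluorescence after 2 h at room temperature with LiveBLAzer B/G substrate.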

[3] = qHTS assay to identify small molecule antagonists of the peroxisome proliferator-activated receptor delta (PPARd) signaling pathway - cell viability counter screen (AID 743213); further: nearly all actives have a fitted effect of over 50% in size
Outline: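 Same-well viability: cells pre-incubated 5 h, dosed with compound plus 300 nM L165041, kept 17 h at 37 C, FRET substrate 2 h RT, then CellTiter-Glo 30 min RT and luminescence.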

[4] = target: Peroxisome proliferator-activated receptor delta (Homo sapiens) (UniProt Q03181); experiment: qHTS assay to identify small molecule antagonists of the peroxisome proliferator-activated receptor delta (PPARd) signaling pathway (AID 743215; active means well fitted inhibition curve with a large enough effect in the signal ratio in the repeat runs, not every such curve was filed as active; the % refers to the signal ratio;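 further: cells stimulated with agonist L165041 at 300 nM final during compound exposure; series mostly up to about 62 µM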)
Outline: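 HEK293H UAS-bla, PPARd; agonist L165041 300 nM final with cpd in DMSO; 37 C 17 h; FRET substrate, RT 2 h; fluorescence intensity.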

[5] = target: Bile acid receptor (Homo sapiens) (UniProt Q96RI1); experiment: qHTS assay to identify small molecule antagonists of the farnesoid-X-receptor (FXR) signaling pathway (AID 743217; active means well fitted inhibition curve with a large enough effect in the signal ratio in the repeat runs, not every such curve was filed as active; the % refers to the signal ratio)
Outline: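 GeneBLAzer FXR-UAS-bla HEK 293T, CDCA-stimulated (50 uM final). Compound treatment 16 h, 37 °C. Detection: beta-lactamase cleavage of B/G FRET substrate, fluorescence.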

[6] = qHTS assay to identify small molecule agonists of the farnesoid-X-receptor (FXR) signaling pathway - cell viability counter screen (AID 743218); further: nearly all actives have a fitted effect of over 45% in size
Outline: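 Parallel cytotoxicity test: compound-treated (16 h, 37 C) HEK 293T FXR-bla reporter cells were lysed with CellTiter-Glo and luminescence recorded.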

[7] = target: Bile acid receptor (Homo sapiens) (UniProt Q96RI1); experiment: qHTS assay to identify small molecule agonists of the farnesoid-X-receptor (FXR) signaling pathway (AID 743220; active means well fitted activation curve with a large enough effect in the signal ratio in the repeat runs, not every such curve was filed as active; the % refers to the signal ratio)
Outline: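 Beta-lactamase reporter under UAS control in GeneBLAzer FXR HEK 293T cells (5000/well) measured with LiveBLAzer FRET substrate after 2 h at room temperature. Compound exposure lasted 16 h at 37C.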

[8] = qHTS assay to identify small molecule antagonists of the farnesoid-X-receptor (FXR) signaling pathway - cell viability counter screen (AID 743221; active means well fitted cell-killing curve with a large enough effect in the repeat runs, not every such curve was filed as active; further: nearly all actives have a fitted effect of over 50% in size)
Outline: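 GeneBLAzer FXR-UAS-bla HEK 293T cells, compound plus chenodeoxycholic acid (50 uM final), 16 h at 37 C. CellTiter-Glo added to the same wells after the beta-lactamase read; luminescence read after 30 min at room temperature as viability.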

[9] = target: Vitamin D3 receptor (Homo sapiens) (UniProt P11473); experiment: qHTS assay to identify small molecule antagonists of the vitamin D receptor (VDR) signaling pathway (AID 743223; active means well fitted inhibition curve with a large enough effect in the signal ratio in the repeat runs, not every such curve was filed as active; the % refers to the signal ratio)
Outline: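 VDR-bla cells were treated with compound plus 3 nM final 1alpha,25-dihydroxyvitamin D3 for 16 h at 37C. Beta-lactamase reporter read by B/G FRET substrate fluorescence after 2 h at room temperature. qHTS format.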

[10] = target: Vitamin D3 receptor (Homo sapiens) (UniProt P11473); experiment: qHTS assay to identify small molecule agonists of the vitamin D receptor (VDR) signaling pathway (AID 743222; calls by dose curve)
Outline: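 In VDR-bla cells, compound-induced beta-lactamase expression is quantified by FRET substrate fluorescence. Treatment lasts 16 h at 37C; substrate develops 2 h at room temperature.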

Measured: Potency

Sequence of Peroxisome proliferator-activated receptor delta (Homo sapiens) (Q03181 whole entry, looked up): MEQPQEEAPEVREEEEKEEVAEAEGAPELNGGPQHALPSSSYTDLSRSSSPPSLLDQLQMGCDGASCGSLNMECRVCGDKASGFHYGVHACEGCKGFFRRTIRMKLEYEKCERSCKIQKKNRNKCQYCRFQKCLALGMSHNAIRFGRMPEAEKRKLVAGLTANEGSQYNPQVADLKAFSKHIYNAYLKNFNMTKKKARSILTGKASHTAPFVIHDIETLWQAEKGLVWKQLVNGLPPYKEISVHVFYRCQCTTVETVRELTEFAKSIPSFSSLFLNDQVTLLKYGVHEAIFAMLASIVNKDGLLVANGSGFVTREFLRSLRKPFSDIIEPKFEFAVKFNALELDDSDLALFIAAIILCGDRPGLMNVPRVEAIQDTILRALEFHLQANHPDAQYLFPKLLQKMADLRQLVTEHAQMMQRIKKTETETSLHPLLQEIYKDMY
Sequence of Vitamin D3 receptor (Homo sapiens) (P11473 whole entry, looked up): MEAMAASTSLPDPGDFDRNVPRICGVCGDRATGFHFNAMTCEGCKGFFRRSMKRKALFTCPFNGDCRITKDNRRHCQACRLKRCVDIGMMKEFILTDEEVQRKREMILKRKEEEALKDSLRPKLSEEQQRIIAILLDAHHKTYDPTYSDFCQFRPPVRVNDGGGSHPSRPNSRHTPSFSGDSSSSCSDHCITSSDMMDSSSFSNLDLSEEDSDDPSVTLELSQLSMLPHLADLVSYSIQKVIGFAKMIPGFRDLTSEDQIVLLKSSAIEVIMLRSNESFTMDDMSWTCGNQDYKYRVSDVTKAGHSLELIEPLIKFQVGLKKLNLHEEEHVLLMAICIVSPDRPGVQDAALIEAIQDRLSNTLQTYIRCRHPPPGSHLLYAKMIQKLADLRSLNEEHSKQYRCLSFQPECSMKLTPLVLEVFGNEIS
Sequence of Bile acid receptor (Homo sapiens) (Q96RI1 whole entry, looked up): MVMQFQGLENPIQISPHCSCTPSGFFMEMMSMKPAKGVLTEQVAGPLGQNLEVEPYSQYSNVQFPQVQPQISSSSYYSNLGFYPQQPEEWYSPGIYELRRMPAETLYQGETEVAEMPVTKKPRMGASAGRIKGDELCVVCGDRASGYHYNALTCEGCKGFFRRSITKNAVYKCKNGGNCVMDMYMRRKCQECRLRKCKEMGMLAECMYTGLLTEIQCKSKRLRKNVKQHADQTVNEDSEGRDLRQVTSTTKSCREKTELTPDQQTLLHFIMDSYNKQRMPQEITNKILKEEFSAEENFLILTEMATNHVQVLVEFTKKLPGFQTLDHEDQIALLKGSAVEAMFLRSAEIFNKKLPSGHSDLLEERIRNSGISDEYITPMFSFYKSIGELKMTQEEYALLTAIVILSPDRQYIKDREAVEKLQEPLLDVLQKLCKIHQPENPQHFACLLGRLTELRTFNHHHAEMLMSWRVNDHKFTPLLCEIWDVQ

C=COCC1CCC(CO)CC1 (centres undefined)
inactive: [1] | [2] | [3] | [4] | [5] | [6] | [7] | [8] | [9]

COC(=O)c1c(Cl)c(Cl)c(C(=O)OC)c(Cl)c1Cl
inactive: [1] | [2] | [3] | [4] | [5] | [6] | [7] | [8] | [10]

FC1(F)C(F)(F)C(F)(F)C2(F)C(F)(F)C(F)(F)C(F)(F)C(F)(F)C2(F)C1(F)F (centres undefined)
inactive: [1] | [2] | [3] | [4] | [5] | [6] | [7] | [8] | [10]

CO/N=C(/C(=O)N[C@@H]1C(=O)N2C(C(=O)OCOC(=O)C(C)(C)C)=C(C)CS[C@H]12)c1csc(N)n1
inactive: [1] | [2] | [3] | [4] | [5] | [6] | [7] | [8] | [10]

CCC(=O)OC(C)c1ccccc1 (centres undefined)
inactive: [1] | [2] | [3] | [4] | [5] | [6] | [7] | [8] | [10]

Nc1c2c(nc3ccccc13)CCCC2O (centres undefined)
inactive: [1] | [2] | [3] | [4] | [6]

N=c1nc(N2CCCCC2)cc(N)n1O
inactive: [1] | [2] | [3] | [4] | [5] | [6] | [7] | [8]

C1OCOCO1
inactive: [1] | [2] | [3] | [4] | [5] | [6] | [7] | [8]

CCOC(=O)CCC(C)=O
inactive: [1] | [2] | [3] | [4] | [5] | [6] | [7] | [10] | [9]

CC1(C)C(O)C(C)(C)C1O (centres undefined)
inactive: [1] | [2] | [3] | [4] | [6] | [8] | [10] | [9]

CCCN(CCC)CCc1cccc2c1CC(=O)N2
inactive: [1] | [2] | [3] | [4] | [6] | [8]

CC(C)NCC(O)c1ccc(NS(C)(=O)=O)cc1 (centres undefined)
inactive: [1] | [2] | [3] | [4] | [6] | [8] | [10] | [9]

O=C1CCCCCCCCCCCN1
inactive: [1] | [2] | [3] | [4] | [6] | [8] | [9]

COC(=O)c1ccc(C)cc1C1=NC(C)(C(C)C)C(=O)N1 (centres undefined)
inactive: [1] | [2] | [3] | [4] | [6] | [8]

CCC(C)C1CCCCC1=O (centres undefined)
inactive: [1] | [2] | [3] | [4] | [6] | [8]

CN(C(=O)c1c(O)c2ccccc2n(C)c1=O)c1ccccc1
inactive: [1] | [2] | [3] | [4] | [6] | [8] | [10] | [9]

CC(=O)OC/C=C(\C)CC/C=C(\C)CCC=C(C)C
inactive: [1] | [2] | [3] | [4] | [6] | [8] | [10]

CC(C)(CC(=O)O)C(=O)O
inactive: [1] | [2] | [3] | [4] | [6] | [8] | [9]

O=c1cc(-c2ccccc2)oc2ccccc12
inactive: [1] | [2] | [3] | [4] | [9]

Cn1c(N)c(N=O)c(=O)n(C)c1=O
inactive: [1] | [2] | [3] | [4] | [6] | [8] | [9]

CC(=O)CC(C)(C)C1CCCCC1
inactive: [1] | [2] | [3] | [4] | [6] | [8]

CCSC(=O)N(CC(C)C)CC(C)C
inactive: [1] | [2] | [3] | [4] | [6] | [8] | [10] | [9]

C=CCOCC(CC)(CO)COCC=C
inactive: [1] | [2] | [3] | [4] | [6] | [8] | [9]

CCCCCCCCCCCCN(CCCCCCCCCCCC)CCCCCCCCCCCC
inactive: [1] | [2] | [3] | [4] | [6] | [10] | [9]

CN(C)CCCSc1ccccc1NC(=O)/C=C/c1ccccc1
inactive: [1] | [2] | [3] | [4] | [7] | [8] | [10] | [9]

NC(=O)c1ccc([N+](=O)[O-])cc1
inactive: [1] | [2] | [3] | [4] | [6] | [10]

OCCCC1CCCCC1
inactive: [1] | [2] | [3] | [4] | [6] | [8]

O=c1[nH]c(=O)n([C@H]2C[C@H](O)[C@@H](CO)O2)cc1I
inactive: [1] | [2] | [3] | [4] | [6] | [8] | [10] | [9]

N[C@H](C(=O)O)c1ccc(O)cc1
inactive: [1] | [2] | [3] | [4] | [6] | [8] | [10] | [9]
